rTrxR1 inhibitor: rat TrxR1 inhibition; recombinant rTrxR1, NADPH fluorescence consumption, selenite substrate; AID 588453; 1% of 390,000 active; O89049; Potency, µM (series often up to 114 µM), for inactives: at the highest dose activity change, negative = inhibition, hits mostly inhibitors; note: % is set by controls: 0 for no effect and ±100 for the full control effect; nearly all actives have a fitted effect of over 65% in size
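Rat TrxR1 (90 nM in the dispensed reagent) was pre-reduced with 400 uM NADPH for 5 min at room temperature, then incubated with compound for 15 min. After 400 uM selenite was added, NADPH fluorescence (Ex 340/Em 450 nm) was followed for 8 min.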
Vif-APOBEC3F blk: blocks the Vif interaction with APOBEC3F | Potency, µM (top dose mostly 46.1 µM), inactives show top-dose activity, negative = active | AID 602313 | 0.2% of 390,000 active | HeLa A3F-eYFP + Vif (tagged APOBEC3F with the HIV-1 protein that degrades it), YFP fluorescence increase; note: % of control where 0% means no effect; nearly all actives have a fitted effect of over 65% in size
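Fluorescence increase (Ex 488/Em 500-530) after overnight compound treatment at 37 deg C flags inhibition of Vif-driven A3F-eYFP loss in stable HeLa A3F-eYFP/Vif cells seeded overnight beforehand.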
VDR inh: blocks the human vitamin D receptor; P11473; VDR-SRC2-3 peptide fluorescence polarization, 2 h; Potency, µM, inactives show max response, negative = inhibition, usual class: inhibitors; 0.93% of 400,000 active; note: % is set by controls: 0 for no effect and ±100 for the full control effect
Target sequence (P11473 whole entry, looked up): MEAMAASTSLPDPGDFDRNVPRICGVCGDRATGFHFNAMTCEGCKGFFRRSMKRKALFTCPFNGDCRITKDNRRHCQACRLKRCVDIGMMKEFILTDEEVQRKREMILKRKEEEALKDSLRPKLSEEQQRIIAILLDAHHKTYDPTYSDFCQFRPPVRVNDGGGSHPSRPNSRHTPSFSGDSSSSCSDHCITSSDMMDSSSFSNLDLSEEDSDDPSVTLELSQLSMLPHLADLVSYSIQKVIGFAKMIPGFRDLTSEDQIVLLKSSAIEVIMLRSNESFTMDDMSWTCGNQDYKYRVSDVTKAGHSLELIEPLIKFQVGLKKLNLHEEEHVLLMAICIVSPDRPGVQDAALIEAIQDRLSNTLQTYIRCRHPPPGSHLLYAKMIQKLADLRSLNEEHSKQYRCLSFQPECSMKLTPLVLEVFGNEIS
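FP read-out; VDR + SRC2-3 coactivator peptide; 23 nl compound by pintool; 2 h RT incubation; reagents held at 4 deg C, protected from light.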
Vif-A3G inh: inhibitors of Vif-APOBEC3G interaction; Q9HC16; HeLa A3G-eYFP + Vif (tagged APOBEC3G with the HIV-1 protein that degrades it), YFP fluorescence, overnight; Potency, µM (highest dose often 46.1 µM), for inactives: at the top dose activity, negative = active, hits mostly inhibitors; 0.076% of 410,000 active; AID 602310; note: % is set by controls: 0 for no effect and ±100 for the full control effect; nearly all actives have a fitted effect of over 60% in size
Target sequence (Q9HC16 whole entry, looked up): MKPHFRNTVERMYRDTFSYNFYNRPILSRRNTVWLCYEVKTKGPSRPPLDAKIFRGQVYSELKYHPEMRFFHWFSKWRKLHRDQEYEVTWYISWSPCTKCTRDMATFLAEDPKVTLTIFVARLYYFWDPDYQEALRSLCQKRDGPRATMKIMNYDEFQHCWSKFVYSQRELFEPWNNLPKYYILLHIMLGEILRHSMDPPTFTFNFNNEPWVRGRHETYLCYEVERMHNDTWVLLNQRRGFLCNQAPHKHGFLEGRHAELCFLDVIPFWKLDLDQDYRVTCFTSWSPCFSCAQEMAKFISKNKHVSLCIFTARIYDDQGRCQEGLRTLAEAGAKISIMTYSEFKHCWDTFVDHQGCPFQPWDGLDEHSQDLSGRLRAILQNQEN
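HeLa cells stably expressing Vif and C-terminally eYFP-tagged A3G, seeded overnight at 37 deg C, then exposed to compound by pintool overnight at 37 deg C. Rise in yellow fluorescence (Ex 488/Em 500-530, Acumen) marks blocked Vif-driven A3G degradation.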
TrxR1 substrate: rat thioredoxin reductase 1 substrate activity; O89049; purified TrxR1 substrate turnover, NADPH consumption readout; Potency, µM (highest dose often 114 µM), without a hit: at the top dose activity change, negative = substrate turnover; 0.01% of 390,000 active; note: % is set by controls: 0 for no effect and ±100 for the full control effect; nearly all actives have a fitted effect of over 50% in size
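Rat TrxR1, dispensed at 90 nM, was prereduced with 400 uM NADPH (final) for 5 min at ~22 deg C, then incubated with compound 15 min before 400 uM selenite. A first-read NADPH fluorescence drop versus no-compound background flagged substrates.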
VDR confirm: confirmation of human vitamin D receptor inhibitors; shares compounds with VDR inh; VDR-coactivator inhibition assay, qHTS confirmation; Potency, µM, hits mostly inhibitors; 89% of 840 active
VDR FP: VDR (human) coactivator binding inhibition, fluorescein polarization; AID 602200; shares compounds with VDR inh; Potency, µM (top dose mostly 57.1 µM), without a hit: at the highest dose activity change, negative = inhibition, most hits filed as inhibitors; 48% of 840 active; VDR-coactivator binding, fluorescein fluorescence polarization
VDR bla: confirmation of human vitamin D receptor inhibitors in reporter cells; VDR beta-lactamase reporter cells, FRET ratio; cells co-treated with VDR agonist LG190178; AID 602202; 23% of 840 active; shares compounds with VDR inh; Potency, µM (titrated, usually from 46.1 µM), inactives show top-dose activity change, negative = inhibition, most hits filed as inhibitors; note: % is set by controls: 0 for no effect and ±100 for the full control effect
VDR viability: cell toxicity, VDR inhibitor hit counter-screen. shares compounds with VDR inh. cytotoxicity counter-screen, cell viability, qHTS. Potency, µM (doses to about 48.3 µM), for inactives: at the highest dose activity change, negative = cytotoxicity, usual class: cytotoxic. 18% of 840 active;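 note: plate controls were DMSO for no effect and high-concentration cycloheximide for full effect; nearly all actives have a fitted effect of over 75% in size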
An asterisk follows results filed as active; ? = inconclusive; / = no result given; [ ] = another dose, or the depositor's remark. Sampled rows, rich in hits. Any-hit rate of the full collection: about 1.8%. Calls come from the whole dose curve; as a rule, active = well fitted curve in the direction sought with a large enough effect; inconclusive = small, poorly fitted or top-dose-only effect, or another doubt; inactive = no such curve, though single readings can be large; an effect the other way counts as inactive or inconclusive. Potency is the fitted concentration of half-maximal effect.

SMILES	rTrxR1 inhibitor	Vif-APOBEC3F blk	VDR inh	Vif-A3G inh	TrxR1 substrate	others
C=CCn1c(SCc2ccc(C(=O)O)cc2)nc2sc(C)c(C)c2c1=O	-19.5%	-0.8%	?	-4.8%	3.1%
Cc1c(O)c2c(c(C(=O)/C=C/c3ccccc3)c1O)OC(C)(C)C=C2	?	/	/	-8.9%	-5.1%
O=C(CNC(=O)c1ccccc1)OCC(=O)c1cccc2ccccc12	5.8%[0.0914 µM]	/	-0.3%	1.1%	-0.5%
O=C1N=C(N2CCOCC2)S/C1=C/c1ccc(-c2ccc(F)cc2)o1	-2.9%	?	-4.9%	10.2%	-1.5%
CC(C)N1CCc2c(sc(NC(=O)c3ccc4ccccc4c3)c2C(N)=O)C1	-11.6%	?	11.4%	?	0.9%
CCSc1nc2cc(S(=O)(=O)N3CCOCC3)ccc2o1	1.6%	6.9%	25.1µM*	0.9%	-4.5%	VDR confirm=9.47*;VDR FP=?;VDR bla=-0.8%;VDR viability=23.9%
COc1cccc(C(=O)NC2C(=O)N3C(C(=O)O)=C(COC(C)=O)CSC23)c1 (centres undefined)	?	?	?	0.7%	0.0%
CCOc1ccc(C(=O)/C=C/c2ccc(OC)c(OC)c2)cc1	34.2%[57.1 µM]	5.5%	-24.7%	-14.0%	8.7%[57.1 µM]
O=[N+]([O-])c1cc(S(=O)(=O)C(F)(F)F)ccc1Sc1nc2ccccc2s1	1.58µM*	2.4%	35.5µM*	-15.6%	-7.0%	VDR confirm=9.47*;VDR FP=3.55µM*;VDR bla=?;VDR viability=?
CNC(=O)c1cc(-c2cccs2)on1	?	/	/	-1.1%	-1.8%
CC(C)=C(NC(=O)c1ccccc1)C(=O)N1CCOCC1	21.5%	-1.0%	-5.6%	-0.8%	12.8%
O=c1c2ccccc2sn1-c1cc(S(=O)(=O)N2CCOCC2)ccc1N1CCCCC1	-12.5%	/	28.2µM*	3.8%	-5.4%
O=C(Nc1ccc(N2CCCC2)cc1)C(Cl)c1ccccc1 (centres undefined)	15.8µM*	2.0%	44.7µM*	-8.1%	-3.1%
COc1ccc(Cl)cc1NC(=O)CSc1cn(CC(=O)N2CCCCC2)c2ccccc12	24.1%	0.3%	-12.0%	0.9%	1.0%
O=C(O)CSc1cc(NS(=O)(=O)c2ccc(Br)cc2)c2ccccc2c1O	?	0.7%	15.8µM*	-5.2%	-11.2%[57.1 µM]	VDR confirm=4.23*;VDR FP=17.8µM*;VDR bla=-27.7%;VDR viability=?
COc1cc(NC(=O)Cn2c(=O)oc3cc(S(=O)(=O)N4CCCCCC4)ccc32)cc(OC)c1	26.6%[57.1 µM]	0.1%	9.8%	3.2%	1.0%[57.1 µM]
CCOC(=O)C1=C(C)N=c2s/c(=C\c3ccc(OCC(=O)O)cc3)c(=O)n2C1c1ccc(Cl)cc1 (centres undefined)	?	?	79.4µM*	-1.5%	-9.8%
O=C1C=CC(=O)N1c1ccc2ccccc2c1	-85.4%[57.1 µM]	-5.2%	79.4µM*	-8.8%	14.2%[57.1 µM]
Cc1ccc(NN2C(=O)C=C(c3ccc(Cl)cc3)C2=O)cc1	-32.1%	-4.2%	50.1µM*	-16.2%	-5.2%	VDR confirm=?;VDR FP=?;VDR bla=?;VDR viability=?
COc1ccc(CC2=CC(=O)c3ccccc3C2=O)cc1	-13.8%	?	20µM*	-27.5%	-8.3%	VDR confirm=4.23*;VDR FP=3.16µM*;VDR bla=?;VDR viability=16.4µM*
COC(C(=O)C(O)C(C)O)C1Cc2cc3cc(OC4CC(OC5CC(O)C(O)C(C)O5)C(O)C(C)O4)c(C)c(O)c3c(O)c2C(=O)C1OC1CC(OC2CC(OC3CC(C)(O)C(O)C(C)O3)C(O)C(C)O2)C(O)C(C)O1 (centres undefined)	-23.0%	/	?	-4.2%	-11.4%
CCc1ccc(OCCn2c(CCNC(=O)C3CCCCC3)nc3ccccc32)cc1	10.1%	/	-18.4%	1.2%	-1.9%
COc1cc(NC(=O)CCc2c(C)nc3nc(-c4cc(OC)cc(OC)c4)nn3c2C)cc(OC)c1	16.4%	-10.9%	-2.0%	3.3%	4.8%
CCOc1ccc(/C=C/C(=O)c2cc(Br)ccc(=O)c2O)cc1	35.5µM*	-3.2%	50.1µM*	-17.1%	-11.3%	VDR confirm=13.4*;VDR FP=11.7%;VDR bla=9.5%;VDR viability=12.5%
Cc1ccc(OCCN2C(=O)c3ccccc3C2=O)c(C)c1	-22.2%	2.4%	4.8%	-0.5%	-21.5%
SMILES	rTrxR1 inhibitor	Vif-APOBEC3F blk	VDR inh	Vif-A3G inh	TrxR1 substrate	others
COc1ccc2c(CC(=O)OCC(=O)Nc3ccc4c(c3)OCO4)coc2c1	-0.1%	-1.6%	17.8µM*	0.8%	-9.4%
O=C(Nc1ccc(C(=O)N2CCN(c3cccc(Cl)c3)CC2)cc1)c1nsc2ccccc12	19.1%[57.1 µM]	3.4%	-5.0%	-1.2%	4.8%[57.1 µM]
O=C(OC(C(=O)N1CCOCC1)c1ccccc1)c1c2c(nc3ccccc13)CCCC2 (centres undefined)	14.5%	/	/	-6.1%	9.1%
Cc1ccc(S(=O)(=O)Nc2ccc(Br)cc2C(NCC(=O)O)c2ccccc2)cc1 (centres undefined)	-8.9%	-3.2%	-18.1%	-3.4%	-8.2%
CCOC(=O)N1CCN(CCC(=O)c2ccc(OC)cc2)CC1	3.55µM*	5.0%	?	-20.1%	4.7%
Brc1cccc(-c2nnn3c2nc(NCc2ccc4c(c2)OCO4)c2ccccc23)c1	5.9%	-26.6%	3.3%	0.5%	10.1%
CC(=O)/C=C\c1cn(-c2ncc(C(F)(F)F)cc2Cl)c2ccccc12	5.6%[57.1 µM]	-6.7%	-6.2%	-29.8%	-11.2%
COc1ccc(OCc2nnc(SCC(=O)N(C)Cc3ccccc3)n2N)cc1	2.7%[57.1 µM]	3.2%	79.4µM*	0.2%	2.8%[57.1 µM]
COc1ccc(OCC(=O)OCc2cc(=O)n3nc(C4CC4)sc3n2)cc1	6.8%[57.1 µM]	-0.2%	-2.2%	-1.8%	-0.7%[57.1 µM]
CC(C)C[C@H](N)c1nnc(S(=O)(=O)Cc2ccc(F)cc2)o1	?	1.2%	31.6µM*	-27.8%	-2.6%	VDR confirm=?;VDR FP=20µM*;VDR bla=?;VDR viability=?
CCCCNC(=O)[C@@H]1CC=C[C@@H]2CCN(CCCC)C(=O)[C@@H]21	-0.1%	/	/	-4.1%	-2.6%
O=C(CN(Cc1ccc(Br)cc1)S(=O)(=O)c1ccccc1)NCc1cccnc1	-9.8%	3.9%	-11.9%	-4.8%	-7.5%
N#CC1=C(N)C(C#N)(C#N)[C@H](c2cccnc2)[C@H]2CN(C(=O)OCc3ccccc3)CC=C12	-8.0%	?	12.6µM*	?	-5.0%	VDR confirm=26.7*;VDR FP=?;VDR bla=33.1%;VDR viability=12.5%
CN(C)C(=O)c1ccc(/C=C/c2ccnc3ccccc23)cc1	-35.0%	/	/	?	-9.2%
CN(C)c1ccc(/C=C\C=C/c2ccnc3ccccc23)cc1	-6.4%	/	/	8.0%	1.3%
O=C(Nc1ccccn1)c1sc2cc([N+](=O)[O-])ccc2c1Cl	-6.3%	-0.6%	31.6µM*	-5.8%	-5.5%	VDR confirm=3.36*;VDR FP=?;VDR bla=4.9%;VDR viability=-24.1%
NC1=CC(=O)C(=O)c2ccccc21	-1.2%	4.4%	44.7µM*	-9.1%	-12.6%
COc1cc(NC(=S)Nc2ccc(S(=O)(=O)N3CCOCC3)cc2)cc(OC)c1OC	14.1µM*	-3.1%	-18.2%	-3.8%	9.7%
O=C(O)c1ccc(C=C(c2nc3ccccc3s2)c2nc3ccccc3s2)cc1	3.7%[57.1 µM]	0.3%	?	2.1%	-5.8%[57.1 µM]	VDR confirm=12.6*;VDR FP=15.8µM*;VDR bla=23.1µM*;VDR viability=-24.9%
Cc1oc2c(c1C(=O)c1ccc(Cl)cc1)C(=O)C(=O)c1ccccc1-2	2.4%	-8.9%	?	-0.7%	79.4µM*	VDR confirm=3.55*;VDR FP=3.55µM*;VDR bla=2.91µM*;VDR viability=3.77µM*
CCCOc1ccc(C2C(=O)N(C3CCC(C)CC3)CC(=O)N2Cc2cccc(OC)c2)cc1OC (centres undefined)	-3.3%[57.1 µM]	-0.4%	6.4%	1.8%	-1.1%[57.1 µM]

Screening results deposited in PubChem by National Center for Advancing Translational Sciences (NCATS).
